Shown are actives, neighbours in structure and some others; about 11% of the full set was active somewhere.
Sm TGR inh: inhibitors of Schistosoma mansoni thioredoxin glutathione reductase; Q962Y6; purified TGR, DTNB reduction, TNB absorbance 405 nm; Potency, µM (highest dose often 114 µM), without a hit: at the highest dose activity change, negative = inhibition, most hits filed as inhibitors; 360,000 tested, 3% active; AID 485364; also: % is scaled to controls: 0 for no effect and ±100 for the full control effect; nearly all actives have a fitted effect of over 60% in size
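Kinetic colorimetric format: TGR-catalysed, NADPH-driven DTNB reduction monitored via TNB absorbance. Enzyme dispensed at 20 nM; compound exposure 15 min at room temperature before reaction start.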
Pf growth 48h: P. falciparum growth inhibition at 48 hours (one generation) | P. falciparum luciferase growth in erythrocytes, 48 h | Potency, µM (titrated, usually from 28.7 µM), inactives show at the top dose activity change, negative = inhibition, hits mostly inhibitors | 310,000 tested, 5.9% active | AID 504832; also: % is scaled to controls: 0 for no effect and ±100 for the full control effect
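Luciferase-expressing parasites in RBCs, 2% Hct / 0.1% parasitemia final; RPMI 1640 + 0.5% Albumax; 37 C, 5% CO2, one generation; luminescence read-out, lower signal = inhibition.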
AMA1 RON2 block: inhibitors of Plasmodium falciparum AMA1-RON2 interaction; AlphaScreen AMA1-biotinylated RON2 peptide binding; AID 720542; 360,000 tested, 0.2% active; Potency, µM (doses to about 58.2 µM), without a hit: at the highest dose activity change, negative = inhibition, hits mostly inhibitors;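 also: 0% = vehicle wells and -100% = peptide control; nearly all actives have a fitted effect of over 45% in size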
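AMA1 (3D7) with his tag at 25 nM final met compounds first, then biotinylated RON2 peptide at 25 nM; detection used donor plus acceptor beads, 10 µg/mL apiece, read by AlphaScreen after 30 min at room temperature.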
Pf growth 96h: P. falciparum growth inhibition at 96 hour, primary screen for plastid delayed-death inhibitors; P. falciparum luciferase reporter growth, 96 h; Potency, µM (top dose mostly 28.7 µM), without a hit: at the top dose activity change, negative = inhibition, actives largely listed as inhibitors; 320,000 tested, 6.9% active; AID 504834; also: % is scaled to controls: 0 for no effect and ±100 for the full control effect
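Infected RBCs, 2% Hct / 0.05% parasitemia final; luciferase-reporter P. falciparum; cpd 96 h, 37 C, 5% CO2; luciferase detection reagent; luminescence.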
NS1 function inh: blocks influenza NS1 protein function | 270,000 tested, 0.4% active | Potency, µM (highest dose often 46.1 µM), without a hit: top-dose activity, positive = more growth; calls by dose curve; also: actives are rising curves; nearly all actives have a fitted effect of over 50% in size
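S. cerevisiae expressing influenza A NS1, grown in glucose, washed, then diluted 1:100 into pH 6.0 -URA galactose medium with 23 nl compound. Growth recovery read as OD600; NS1-free strain serves as control.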
* = called active by the depositor; ? = inconclusive; · = no result given; [ ] = remark or other dose. Unless noted, calls follow the shape of the dose curve; as a rule, active = well fitted curve in the direction sought with a large enough effect; inconclusive = small, poorly fitted or top-dose-only effect, or another doubt; inactive = no such curve, though single readings can be large; an effect the other way counts as inactive or inconclusive. Potency is read from the fitted curve at half-maximal effect.

SMILES | Sm TGR inh | Pf growth 48h | AMA1 RON2 block | Pf growth 96h | NS1 function inh
COc1ccc(Cc2nn3c(-c4ccccc4OC)nnc3s2)cc1 | -16% | 9.3µM* | 12% | ? | -37%
CCN(C(=O)C(C)Sc1ccc(S(=O)(=O)N2CCOCC2)cn1)c1ccccc1 (stereo not given) | -7% | 13µM* | 8% | ? | ·
O=C(C[n+]1ccccc1)N/N=C/c1cc(Br)ccc1O | 28% | · | -24% | 4.1µM* | -8%
O=C(/C=C/c1cccc2ccccc12)N1CCOCC1 | 2% | 82% | 9% | 107% | -4%
CC(C)c1cc(Nc2cccc(O)c2)cc(C(C)C)c1O | 8.9µM* | ? | · | 12µM* | -25%
O=C(Nc1cccc(S(=O)(=O)N2CCOCC2)c1)c1ccc2ccccc2n1 | 10% | ? | -4% | -25% | 4%
COc1ccc(OC2C(=O)N(Cc3ccc4c(c3)OCO4)C2c2sccc2C)cc1 (stereo not given) | 9% | ? | -2% | 4.1µM* | 4%
Cc1[nH][nH]c(=O)c1C(c1ccc(-c2cccc(C(=O)O)c2)o1)c1c(C)[nH][nH]c1=O | ? | 14% | 10% | 0% | 9%
Cc1ccc(Nc2nc(-c3ccc(S(=O)(=O)N4CCCC4)cc3)cs2)cc1C | -4% | 1.9µM* | -19% | 1.7µM* | ?
CCO/C(C)=N/n1c2nc3ccccc3nc2c2c(=O)n(CC(C)C)c(C)nc21 | -35% | 2.9µM* | -10% | 2.3µM* | -3%
COC(=O)c1cc(NC(=O)c2cc(-c3ccc(OC)cc3)oc2C(F)(F)F)ccc1N1CCOCC1 | 0% | 8.3µM* | -12% | 9.3µM* | 9%
CCC(=O)Nc1nc2ccccc2n1CCN1CCOCC1 | -5% | 12% | 45% | 10% | -4%
CCN(C(=O)CSc1n[nH]c(-c2ccccc2)n1)c1c(N)n(Cc2ccccc2)c(=O)[nH]c1=O | -6% | -23% | 0% | -27% | ·
Cc1ccc(NC2=C/C(=N\S(=O)(=O)c3cccs3)c3ccccc3C2=O)c(C)c1 | -31% | 0.093µM* | 4.5µM* | 0.033µM* | 3%
COCc1nnc(NS(=O)(=O)c2ccc(C)cc2)s1 | 5% | 19% | -10% | 33% | -7%
CC1=C(C(=O)Nc2cccc(Cl)c2)C2(CCCCCC2)OC1=O | -9% | · | · | · | ·
COc1ccc(CNC(C)C23CC4CC(CC(C4)C2)C3)c(OC)c1OC (stereo not given) | -5% | 12µM* | -6% | 9.3µM* | -5%
Cc1nc(Cl)sc1C(=O)Nc1cccc(Cl)c1 | 1% | -10% | 18% | ? | -19%
Cc1ccc2c(c1)c1c3n2CCN(C(=O)c2ccc(C(F)(F)F)cc2)C3CCC1 (stereo not given) | -3% | · | · | · | ·
O=C(O)c1ccc([N+](=O)[O-])c(P(=O)(O)O)c1 | · | · | · | · | -2%
Cc1ccc(S(=O)(=O)CNC(=S)c2ccc3ccccc3c2)cc1 | 3.2µM* | · | -17% | 3% | -15%
CC(=O)/C(CN1CCCCC1)=N\O | 0% | 2% | 5% | · | 0%
C=CCn1c(SCC(=O)c2[nH]c(C)c(C(=O)OC)c2C)nc2scc(-c3ccc(OC)c(OC)c3)c2c1=O | 1% | ? | -4%[2.32 µM] | 2.9µM* | 18%
CCOC(=O)c1sc(NC(=O)CCCn2nc([N+](=O)[O-])c(Cl)c2C)c(C(=O)OCC)c1C | -12% | 2% | -28% | 1.3µM* | 2%
CC(=O)c1ccc(S(=O)(=O)NC2CC(=O)N(c3ccc(C)c(C)c3)C2)cc1 (stereo not given) | -1% | -1% | -9% | -33% | ·
SMILES | Sm TGR inh | Pf growth 48h | AMA1 RON2 block | Pf growth 96h | NS1 function inh
COc1ccc(C2C(C#N)=C(N)Oc3cc4c(cc32)OCO4)cc1 (stereo not given) | 2% | ? | 12% | 15% | -39%
CN1CCC(N(C)S(=O)(=O)c2ccc(NC(=O)COc3ccc(Br)cc3Cl)cc2)CC1 | 0% | 4.1µM* | -6% | 2.1µM* | ·
Cc1ccc2nc(Cl)c(/C=N/Nc3ccc(C(=O)O)cc3)cc2c1 | -22% | -39% | -5% | -7% | 1%
Cc1ccc(-c2nn(-c3ccccc3)cc2C(=O)N2CCOCC2)cc1 | -2% | -19% | 2% | 2.3µM* | -18%
O=C(CS(=O)(=O)c1cccc2nsnc12)N1CCN(c2ccc(F)cc2)CC1 | -10% | · | · | · | ·
Cc1ccc(CNC(=O)C(=O)NCCC2CCCCN2S(=O)(=O)c2ccccc2)cc1 (stereo not given) | 0% | -32% | -1% | ? | ·
COc1ccc(N2CCN(S(=O)(=O)c3ccc4c(c3)CCCN4C(C)=O)CC2)cc1 | 5% | · | · | · | ·
C=CCSc1ncccc1C(=O)NCc1ccccc1 | -26% | 18% | -1% | 12µM* | -24%
CC1=CC(C)(C)N(C(=O)CNC2CCCCC2)c2cc(C)ccc21 | 0% | 9.3µM* | -20% | ? | -3%
CCOC(=O)C1=C(C)N(C)C(=O)C1CC(=O)O (stereo not given) | -6% | 8% | 8% | ? | ?
COc1cc(-c2cc(C(=O)Nc3ccc(N4CCOCC4)cc3)c3ccccc3n2)cc(OC)c1OC | -1% | 10µM* | -18% | 5.9µM* | 7%
CCCCNc1c(-c2ccc(SC(C)CC)c(OC)c2)nc2ccc(C)cn12 (stereo not given) | -26% | 3.3µM* | -1% | ? | ·
CC(C)(C)NC(=O)CN(C(=O)C1CSC(=O)C1)c1ccccc1F (stereo not given) | 1% | 2% | 11% | 17% | ·
O=C(CSc1nc2ccc(Nc3nc(N4CCCC4)nc(N4CCCC4)n3)cc2s1)NCc1ccco1 | -16% | 12µM* | 2% | ? | 3%
Cc1ccc(-n2cc(CCCCCCCCC(=O)O)nn2)cc1 | 1% | 1% | 0% | 5.9µM* | -14%
O=C1NC(=O)N(c2ccccc2)C(=O)/C1=C\c1ccccc1[N+](=O)[O-] | 3.5µM* | 42% | ? | 45% | 4%
CCOc1ccc(NC(=O)CC2C(=O)N(c3cccc(OC)c3)C(=O)N2CCOC)cc1 (stereo not given) | 4% | -4% | -7% | 14% | 6%
Cc1ccc(C(=O)OCc2cn(-c3ccccc3)nn2)cc1 | 2% | 13µM* | 1% | ? | ·
CCCCn1c2ccc(F)cc2c2nnc(SCCN3CCCCC3)nc21 | -28% | ? | -4% | -2% | 2%
COc1ccc(-c2csc(Nc3ccccc3)[n+]2CC(O)c2ccc([N+](=O)[O-])cc2)cc1 (stereo not given) | -2% | 1.3µM* | ? | 1.5µM* | 6%
CC(=O)Nc1ccc(C(=O)Nc2nc(-c3ccccn3)cs2)cc1 | ? | ? | -20% | ? | 14%
O=C(NCc1ccco1)c1sc2ccccc2c1Cl | ? | 63% | 0% | 3.3µM* | -8%
CCOc1ccccc1OCC(=O)Nc1cc(S(=O)(=O)N2CCCCC2)ccc1N1CCN(CC)CC1 | 4% | 10µM* | -1% | 3.3µM* | ·
O=Nc1ccc(O)c2ncccc12 | -33% | 1.5µM* | -21% | 3.3µM* | 4%
Cc1ccc(C(=O)N/C(=C/c2ccco2)C(=O)N2CCCCC2)cc1 | ? | -10% | -3% | 33% | 0%

Bioassay records as filed in PubChem.
